Laboratory results from PubChem BioAssay AID1159580 (chemical genetic matrix, 2015).
The whole screen tested about 5,500 compounds, of which about 2,000 (36%) were called active. Another 18% or so got no clear call; they are omitted. Rule as the data show it: active = normalized growth mostly below about 0.91 (no sharp cut-off); inconclusive = no clear call, values can overlap the other calls; inactive = mostly above about 0.92. Some of the results follow.

Test: chemical genetic growth profiling, strain panel (AID 1159580);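 also: tested at 20 µM; growth read once vehicle control cultures reached saturation at 30 °C; 1 = growth at the plate median or of vehicle wells; lower values mean less growth of the strain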
Conditions: growth OD

Measured: normalized growth

NCC1CCC(C(=O)O)CC1 (stereo not drawn)
inactive: S. cerevisiae deletion strains, locus YKL009W, strain mrt4, stronger effect = lower value 0.97 | S. cerevisiae deletion strains, locus YKL068W, stronger effect = lower value 0.984 | S. cerevisiae deletion strains, locus YKL085W, strain MDH1 (second series), stronger effect = lower value 0.985 | S. cerevisiae deletion strains, locus YKL085W, strain MDH1, stronger effect = lower value 0.985 | S. cerevisiae deletion strains, locus YKL160W, strain elf1, stronger effect = lower value 0.997 | S. cerevisiae deletion strains, locus YKL190W, strain CNB1, stronger effect = lower value 0.995 | S. cerevisiae deletion strains, locus YKR001C, strain vps1, stronger effect = lower value 1.01 | S. cerevisiae deletion strains, locus YKR026C, strain gcn3, stronger effect = lower value 0.993 | S. cerevisiae deletion strains, locus YKR091W, strain srl3, stronger effect = lower value 0.997 | S. cerevisiae deletion strains, locus YLL001W, strain dnm1, stronger effect = lower value 0.998 | S. cerevisiae deletion strains, locus YLL026W, stronger effect = lower value 0.996 | S. cerevisiae deletion strains, locus YLL041C, strain sdh2, stronger effect = lower value 0.996 | S. cerevisiae deletion strains, locus YLR027C, strain aat2, stronger effect = lower value 0.989 | S. cerevisiae deletion strains, locus YLR039C, strain RIC1, stronger effect = lower value 0.975 | S. cerevisiae deletion strains, locus YLR058C, strain SHM2, stronger effect = lower value 1 | S. cerevisiae deletion strains, locus YLR102C, strain apc9, stronger effect = lower value 0.989 | S. cerevisiae deletion strains, locus YLR113W, strain HOG1, stronger effect = lower value 1 | S. cerevisiae deletion strains, locus YLR221C, strain rsa3, stronger effect = lower value 0.984 | S. cerevisiae deletion strains, locus YLR258W, strain gsy2, stronger effect = lower value 0.999 | S. cerevisiae deletion strains, locus YLR262C, strain YPT6 (second series), stronger effect = lower value 0.984 | S. cerevisiae deletion strains, locus YLR262C, strain YPT6, stronger effect = lower value 0.953 | S. cerevisiae deletion strains, locus YLR268W, strain sec22, stronger effect = lower value 0.991 | S. cerevisiae deletion strains, locus YLR320W, strain mms22, stronger effect = lower value 0.992 | S. cerevisiae deletion strains, locus YLR330W, strain CHS5, stronger effect = lower value 0.991 | S. cerevisiae deletion strains, locus YLR342W, strain FKS1 (second series), stronger effect = lower value 0.986 | S. cerevisiae deletion strains, locus YLR342W, strain FKS1, stronger effect = lower value 0.998 | S. cerevisiae deletion strains, locus YLR357W, strain rsc2, stronger effect = lower value 0.996 | S. cerevisiae deletion strains, locus YLR370C, strain arc18, stronger effect = lower value 0.996 | S. cerevisiae deletion strains, locus YLR371W, strain rom2, stronger effect = lower value 1 | S. cerevisiae deletion strains, locus YLR384C, strain iki3, stronger effect = lower value 0.999 | S. cerevisiae deletion strains, locus YLR418C, strain cdc73, stronger effect = lower value 0.97 | S. cerevisiae deletion strains, locus YML016C, strain PPZ1, stronger effect = lower value 0.999 | S. cerevisiae deletion strains, locus YML032C, strain rad52, stronger effect = lower value 1.01 | S. cerevisiae deletion strains, locus YML120C, strain ndi1, stronger effect = lower value 0.974 | S. cerevisiae deletion strains, locus YML124C, strain tub3, stronger effect = lower value 0.998 | S. cerevisiae deletion strains, locus YMR058W, strain fet3, stronger effect = lower value 0.988 | S. cerevisiae deletion strains, locus YMR078C, strain ctf18, stronger effect = lower value 0.98 | S. cerevisiae deletion strains, locus YMR125W, strain sto1, stronger effect = lower value 0.999 | S. cerevisiae deletion strains, locus YMR129W, stronger effect = lower value 0.999 | S. cerevisiae deletion strains, locus YMR205C, strain PFK2, stronger effect = lower value 0.989 | S. cerevisiae deletion strains, locus YMR223W, strain ubp8, stronger effect = lower value 0.987 | S. cerevisiae deletion strains, locus YMR231W, strain pep5, stronger effect = lower value 0.999 | S. cerevisiae deletion strains, locus YMR307W, strain GAS1, stronger effect = lower value 1.01 | S. cerevisiae deletion strains, locus YNL067W, strain RPL9B, stronger effect = lower value 1.03 | S. cerevisiae deletion strains, locus YNL071W, strain lat1, stronger effect = lower value 0.989 | S. cerevisiae deletion strains, locus YNL153C, strain GIM3, stronger effect = lower value 1.06 | S. cerevisiae deletion strains, locus YNL183C, strain NPR1, stronger effect = lower value 0.946 | S. cerevisiae deletion strains, locus YNL209W, strain ssb2, stronger effect = lower value 1.02 | S. cerevisiae deletion strains, locus YNL233W, strain BNI4, stronger effect = lower value 1.03 | S. cerevisiae deletion strains, locus YNL248C, strain rpa49, stronger effect = lower value 0.988 | S. cerevisiae deletion strains, locus YNL250W, strain rad50, stronger effect = lower value 0.979 | S. cerevisiae deletion strains, locus YNL271C, strain bni1, stronger effect = lower value 0.978 | S. cerevisiae deletion strains, locus YNL298W, strain CLA4, stronger effect = lower value 0.987 | S. cerevisiae deletion strains, locus YNL307C, strain MCK1, stronger effect = lower value 0.999 | S. cerevisiae deletion strains, locus YNL322C, strain KRE1 (second series), stronger effect = lower value 0.992 | S. cerevisiae deletion strains, locus YNL322C, strain KRE1, stronger effect = lower value 0.991 | S. cerevisiae deletion strains, locus YNR049C, strain mso1, stronger effect = lower value 0.991 | S. cerevisiae deletion strains, locus YNR052C, strain pop2, stronger effect = lower value 0.985 | S. cerevisiae deletion strains, locus YOL006C, strain TOP1, stronger effect = lower value 1.1 | S. cerevisiae deletion strains, locus YOL012C, strain htz1 0.934 | S. cerevisiae deletion strains, locus YOL147C, strain pex11, stronger effect = lower value 0.99 | S. cerevisiae deletion strains, locus YOR001W, strain rrp6, stronger effect = lower value 0.998 | S. cerevisiae deletion strains, locus YOR061W, strain CKA2, stronger effect = lower value 1 | S. cerevisiae deletion strains, locus YOR069W, strain VPS5, stronger effect = lower value 0.986 | S. cerevisiae deletion strains, locus YOR070C, strain gyp1, stronger effect = lower value 0.993 | S. cerevisiae deletion strains, locus YOR080W, strain dia2, stronger effect = lower value 0.987 | S. cerevisiae deletion strains, locus YOR083W, strain WHI5, stronger effect = lower value 1 | S. cerevisiae deletion strains, locus YOR106W, strain vam3, stronger effect = lower value 1.01 | S. cerevisiae deletion strains, locus YOR136W, strain idh2, stronger effect = lower value 0.991 | S. cerevisiae deletion strains, locus YOR144C, strain elg1, stronger effect = lower value 1 | S. cerevisiae deletion strains, locus YOR184W, strain ser1, stronger effect = lower value 0.981 | S. cerevisiae deletion strains, locus YOR231W, strain MKK1, stronger effect = lower value 1.05 | S. cerevisiae deletion strains, locus YOR265W, strain rbl2, stronger effect = lower value 0.994 | S. cerevisiae deletion strains, locus YOR270C, strain vph1, stronger effect = lower value 0.987 | S. cerevisiae deletion strains, locus YOR290C, strain snf2, stronger effect = lower value 1.01 | S. cerevisiae deletion strains, locus YOR316C, strain cot1, stronger effect = lower value 0.992 | S. cerevisiae deletion strains, locus YPL051W, strain arl3, stronger effect = lower value 0.993 | S. cerevisiae deletion strains, locus YPL078C, strain atp4, stronger effect = lower value 0.993 | S. cerevisiae deletion strains, locus YPL106C, strain sse1, stronger effect = lower value 0.967 | S. cerevisiae deletion strains, locus YPL240C, strain hsp82, stronger effect = lower value 0.989 | S. cerevisiae deletion strains, locus YPL241C, strain CIN2, stronger effect = lower value 0.996 | S. cerevisiae deletion strains, locus YPL256C, strain CLN2, stronger effect = lower value 1.02 | S. cerevisiae deletion strains, locus YPR119W, strain clb2, stronger effect = lower value 0.994 | S. cerevisiae deletion strains, locus YPR141C, strain kar3, stronger effect = lower value 0.998 | S. cerevisiae deletion strains, locus YPR163C, strain tif3, stronger effect = lower value 0.992 | S. cerevisiae deletion strains, locus YPR167C, strain met16, stronger effect = lower value 0.989 | S. cerevisiae deletion strains, strain wtn01, stronger effect = lower value 0.979 | S. cerevisiae strains, strain wild type, stronger effect = lower value 0.995
